Results on 16 compounds are retold here after PubChem BioAssay (Tox21).

Values without a mark were called inactive. Results filed as inconclusive are left out. Activity calls are given as the source filed them. The call rests on the fitted dose curve; in most records, active means well fitted curve in the direction sought with a large enough effect in the repeat runs; inconclusive means weak or mixed curves; inactive means no such curve, though single readings can be large; an effect the other way counts as inactive or inconclusive.

A short description of experiment [1]: qHTS RealTime-Glo MT Cell Viability Assay in HEK293 cells - 0 hour (AID 1224880). Further: top concentration of the series differs between compounds; nearly all actives have a fitted effect of over 45% in size. A digest of the protocol: (§1)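 Real-time viability in HEK293: signal arises when living cells convert a prosubstrate for NanoLuc in the medium, so luminescence tracks viable cell number. Compound (23 nL, DMSO) added 5 h post-seeding; kinetic reads at 0–40 h, 37 C.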
For orientation: In qHTS, concentration-response curves come from the screen itself.

Experiment [2] is described as follows: A CellTox Green Cytotoxicity Assay to monitor cytotoxicity in HEK293 cells - 32 hour (AID 1224881). Further: nearly all actives have a fitted effect of over 40% in size. The method in brief:
(§2)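 Cells (HEK293, 600/well) and dye reagent are dispensed together. After 5 h at 37 C, 23 nL compound is pinned in. Plates stay at 37 C for 40 h with fluorescence read at 0h, 8h, 16h, 24h, 32h and 40h.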

Experiment [3] is described as follows: A CellTox Green Cytotoxicity Assay to monitor cytotoxicity in HepG2 cells - 0 hour (AID 1224882). Further: nearly all actives have a fitted effect of over 35% in size. The method in brief:
(§3)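 Cells and non-lytic dye reagent are dispensed together (600 HepG2 cells/well) and incubated 5 h before DMSO compound transfer. Kinetic fluorescence is then recorded in the same wells during 40 h at 37 C.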

Experiment [4] is described as follows: A CellTox Green Cytotoxicity Assay to monitor cytotoxicity in HepG2 cells - 32 hour (AID 1224883). Further: nearly all actives have a fitted effect of over 50% in size. Further: potency means the concentration at half of the fitted maximal effect. A digest of the protocol: as §3
The nature of experiment [5]: A CellTox Green Cytotoxicity Assay to monitor cytotoxicity in HEK293 cells - 8 hour (AID 1224884). Further: nearly all actives have a fitted effect of over 35% in size. A digest of the protocol:
as §2

Experiment [6] in a line: qHTS RealTime-Glo MT Cell Viability Assay in HepG2 cells - 16 hour (AID 1224885). Further: nearly all actives have a fitted effect of over 50% in size. The method in brief: (§4)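 Compound treatment began 5 h after plating HepG2 cells (600/well) with NanoLuc luciferase and prosubstrate. Plates stayed at 37 C for 40 h; luminescence was captured at six time points, 0 h through 40 h.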
The nature of experiment [7]: qHTS RealTime-Glo MT Cell Viability Assay in HEK293 cells - 24 hour (AID 1224886). Further: top concentration of the series differs between compounds; nearly all actives have a fitted effect of over 50% in size. The method in brief:
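Quantitative high-throughput screen of the Tox21 10K library in HEK293: cells and RealTime-Glo reagents plated together, compound added at 5 h, luminescence monitored through 40 h at 37 C.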

Experiment [8] is described as follows: A CellTox Green Cytotoxicity Assay to monitor cytotoxicity in HEK293 cells - 16 hour (AID 1224888). Further: nearly all actives have a fitted effect of over 35% in size. A digest of the protocol: as §2
A short description of experiment [9]: qHTS RealTime-Glo MT Cell Viability Assay in HepG2 cells - 0 hour (AID 1224889). Further: nearly all actives have a fitted effect of over 50% in size. The method in brief: as §4
A short description of experiment [10]: qHTS RealTime-Glo MT Cell Viability Assay in HEK293 cells - 8 hour (AID 1224887). The method in brief:
as §1
On the % scale 0 is the no-effect control and ±100 the full control effect.

As for `CCCCC(CC)COC(=O)COc1ccc(Cl)cc1C` (stereo unspecified), the Potency result in experiment [1], in experiment [2], in experiment [3], in experiment [4], in experiment [5] and in experiment [6] was “inactive” in each case. The Potency result in [7], in experiment [8] and in [9] was “inactive” in each case.
With `O=C(O)c1ccc(CO)o1`, the Potency entry in experiment [1], in [2], in experiment [3], in [4], in experiment [5] and in experiment [6] was “inactive” in each case. Also, the Potency entry in experiment [7], in experiment [10], in [8] and in experiment [9] was “inactive” in each case.
With `CCn1cc(C(=O)O)c(=O)c2cc(F)c(N3CCNCC3)nc21`, the Potency result in experiment [1], in [2], in experiment [3], in [4], in [5] and in experiment [6] was “inactive” in each case. The Potency result in experiment [7], in experiment [8] and in experiment [9] was “inactive” each time.
As to `O=C(/C=C/c1ccccc1)OCCCc1ccccc1`, the Potency entry in experiment [1], in experiment [2], in experiment [3], in experiment [4], in experiment [5] and in experiment [6] was “inactive” throughout. For the same compound, the Potency entry in experiment [7], in experiment [10], in experiment [8] and in experiment [9] was “inactive” each time.
Take `CCC(=O)OC/C=C/c1ccccc1`: the Potency result in [1], in experiment [2], in experiment [3], in experiment [4], in experiment [5] and in experiment [6] was “inactive” each time. The Potency entry in experiment [7], in experiment [10], in experiment [8] and in experiment [9] was “inactive” each time.
Consider `CC(=O)Nc1ccc(N)cc1`, for which the Potency result in experiment [1], in experiment [2], in experiment [3], in experiment [4], in [5] and in [6] was “inactive” in each case. Further, the Potency result in experiment [7], in experiment [10], in experiment [8] and in [9] was “inactive” throughout.
Consider `CC(=N\O)/C(C)=N/O`, for which the Potency entry in experiment [1], in experiment [2], in [3], in experiment [4], in experiment [5] and in [6] was “inactive” each time. For the same compound, the Potency entry in experiment [7], in experiment [8] and in experiment [9] was “inactive” throughout.
As to `CCCOc1ccc(S(=O)(=O)N2CCN(CC)CC2)cc1-c1nc2c(CC)n(Cc3ccccn3)nc2c(=O)[nH]1`, the Potency result in [1], in experiment [2], in experiment [3], in experiment [4], in experiment [5] and in experiment [6] was “inactive” in each case. The Potency entry in experiment [7], in [8] and in [9] was “inactive” in each case.
Turning to `CN1CCN(c2c(F)cc3c(=O)c(C(=O)O)cn4c3c2OCN4C)CC1`, the activity change, negative = cytotoxicity in experiment [1] is -2.72% [at 15.8 µM]; in experiment [7], 0.438% [at 15.8 µM]; in [9] it was 2.43% [at 15.8 µM]. The cytotoxicity increase is -5.3% [at 15.8 µM] in [2], -4.96% [at 15.8 µM] in experiment [4] and -22% [at 15.8 µM] in [5]. Moreover, the cytotoxicity in experiment [3] was -9.31% [at 15.8 µM]. In experiment [6], the activity change, negative = cytotoxic is 4.97% [at 15.8 µM]. In addition, the activity change in experiment [8] is -3.76% [at 15.8 µM, active compounds read high].
As to `Fc1c(F)c(F)c(Br)c(F)c1F`, the Potency result in [1], in [2], in [3], in experiment [4], in experiment [5] and in experiment [6] was “inactive” throughout. Also, the Potency entry in [7], in experiment [10], in experiment [8] and in experiment [9] was “inactive” throughout.
Turning to `O=C(O)c1c(O)c(-c2ccccc2)nc2ccccc12`, the Potency entry in experiment [1], in experiment [2], in experiment [3], in experiment [4], in experiment [5] and in experiment [6] was “inactive” each time. In addition, the Potency entry in experiment [7], in experiment [10], in experiment [8] and in [9] was “inactive” throughout.
Take `CC#N`: the Potency entry in experiment [1], in experiment [2], in experiment [3], in experiment [4], in experiment [5] and in experiment [6] was “inactive” each time. Besides, the Potency entry in experiment [7], in experiment [10], in experiment [8] and in experiment [9] was “inactive” throughout.
Consider `CO[C@H]1O[C@H](CO)[C@@H](O)[C@H](O)[C@H]1O`, for which the Potency result in [1], in experiment [2], in [3], in [4], in experiment [5] and in experiment [6] was “inactive” each time. Also, the Potency entry in experiment [7], in experiment [8] and in experiment [9] was “inactive” each time.
As to `Cc1ccc(S)cc1`, the Potency result in [1], in [2], in [3], in experiment [5], in experiment [6] and in experiment [7] was “inactive” in each case. Also, the Potency entry in experiment [8] was “inactive”. Moreover, the Potency in [4] is 17.4 µM (active).
For the compound `C[Si](NC1CCCCC1)(NC1CCCCC1)NC1CCCCC1`, the Potency result in [1], in [2], in experiment [3], in experiment [4], in [5] and in experiment [6] was “inactive” in each case. In addition, the Potency entry in [7], in experiment [8] and in [9] was “inactive” throughout.
Take `C=CC(C)=CCC=C(C)C`: the Potency entry in experiment [1], in [2], in experiment [3], in experiment [4], in [5] and in experiment [6] was “inactive” throughout. Further, the Potency result in experiment [7], in experiment [10], in experiment [8] and in experiment [9] was “inactive” each time.
